According to PubChem BioAssay (NCATS):
Inconclusive results are not listed. The call rests on the fitted dose curve; in most records, active means well fitted inhibition curve with a large enough effect; inconclusive means small, poorly fitted or top-dose-only effect; inactive means flat fitted curve, though single readings scatter. Bridge positions count the residues as written; N and C are the ends. Square brackets hold non-standard residues; d marks the D form. Peptide text beside a SMILES is read from it. * marks the point of attachment. Ileψ(thiazoline)Cys = CC[C@H](C)[C@H](N)C1=N[C@H](C(=O)*)CS1; d(aIle) = CC[C@H](C)[C@@H](N)C(=O)O; dOrn = NCCC[C@@H](N)C(=O)O

target: Ubiquitin carboxyl-terminal hydrolase 1 (Homo sapiens) (UniProt O94782); experiment: Inhibitors of USP1/UAF1: Pilot qHTS (AID 504865); conditions: purified USP1/UAF1, Ub-rhodamine cleavage fluorescence; series mostly up to 114 µM; activity change, negative = inhibition: at the top concentration;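 further: rhodamine fluorescence freed from ubiquitin-rhodamine substrate followed over time; top concentration of the series differs between compounds; nearly all actives have a fitted effect of over 35% in size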
Sequence (O94782 whole entry, looked up): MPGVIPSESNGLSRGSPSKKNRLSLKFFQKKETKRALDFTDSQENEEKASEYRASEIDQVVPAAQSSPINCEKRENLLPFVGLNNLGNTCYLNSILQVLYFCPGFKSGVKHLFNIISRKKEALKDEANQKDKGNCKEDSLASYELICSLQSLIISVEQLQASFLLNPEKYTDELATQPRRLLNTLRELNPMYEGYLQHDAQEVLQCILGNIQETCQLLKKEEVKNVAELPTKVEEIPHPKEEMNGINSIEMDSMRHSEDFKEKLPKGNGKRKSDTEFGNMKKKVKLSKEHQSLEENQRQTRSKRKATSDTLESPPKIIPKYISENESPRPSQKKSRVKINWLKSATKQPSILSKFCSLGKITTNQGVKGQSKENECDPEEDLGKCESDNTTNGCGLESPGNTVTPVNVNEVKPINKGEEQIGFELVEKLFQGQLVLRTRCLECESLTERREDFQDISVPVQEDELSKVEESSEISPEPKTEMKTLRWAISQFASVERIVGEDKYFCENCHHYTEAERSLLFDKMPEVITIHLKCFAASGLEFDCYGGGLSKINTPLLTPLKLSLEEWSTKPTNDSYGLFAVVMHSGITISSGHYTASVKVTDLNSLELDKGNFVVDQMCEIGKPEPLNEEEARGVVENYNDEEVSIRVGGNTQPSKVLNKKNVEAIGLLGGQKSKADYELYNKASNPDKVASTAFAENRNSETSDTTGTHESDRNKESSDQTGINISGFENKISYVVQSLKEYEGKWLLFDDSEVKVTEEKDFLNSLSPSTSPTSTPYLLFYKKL
Excerpt: Deubiquitinating enzymes (DUBs) are a class of enzymes that can cleave isopeptide bond formed between the C-terminal carboxylate of ubiquitin and a lysine side-chain amino group on the target protein. Among them, ubiquitin specific proteases (USPs) constitute the largest DUB family. Human USPs are emerging as promising targets for pharmacological intervention because of their connection to a number of human diseases, including prostate, colon and breast cancer (1, 2), pediatric acute lymphoblastic leukemia (3), and familial cylindromatosis (4). The advantage of inhibiting USPs lies in the potential specificity of therapeutic intervention that can lead to better efficacy and reduce nonspecific side effects.
In a collaboration between the University of Delaware and the NIH Chemical Genomics Center, a high-throughput screen assay was developed to screen for USP1/UAF1 inhibitors. This miniaturized assay has a fluorescent read-out and is used to screen the NIH Molecular Libraries Small Molecule Repository (MLSMR) in order to identify a small molecule that inhibits USP1.
NIH Chemical Genomics Center [NCGC]
NIH Molecular Libraries Probe Centers Network [MLPCN]
Assay Submitter (PI): Zhihao Zhuang, University of Delaware
1. Priolo, C., et al. (2006) The isopeptidase USP2a protects human prostate cancer from apoptosis. Cancer Res 66, 8625-8632
2. Popov, N., et al. (2007) The ubiquitin-specific protease USP28 is required for MYC stability. Nat Cell Biol 9, 765-774
3. De Pitta, C., et al. (2005) A leukemia-enriched cDNA microarray platform identifies new transcripts with relevance to the biology of pediatric acute lymphoblastic leukemia. Haematologica 90, 890-898
4. Kovalenko, A., et al. (2003) The tumour suppressor CYLD negatively regulates NF-kappaB signalling by deubiquitination. Nature 424, 801-805
3 microliters of reagents (buffer in columns 3 and 4 as negative control and 1nM USP1/UAF1 complex in columns 1, 2, and 5-48) are dispensed into Greiner black solid bottom 1536-well assay plates. Compounds are then transferred via Kalypsys pin tool equipped with 1536-pin array (10nl slotted pins, V&P Scientific, San Diego, CA). Following an incubation step of 15 min at room temperature, 1ul of Ub-Rho substrate (150nM final concentration) is added to initiate the reaction. The plates are immediately centrifuged at 1000 rpm for 15 seconds, and subsequently transferred to a ViewLux high-throughput CCD imager (PerkinElmer) wherein kinetic measurements of fluorescence are acquired using 480 nm excitation/540 nm emission filter set (6 reads every 60 seconds, see Table 1). All reagents are diluted in an assay buffer consisting of 50mM HEPES (pH 7.8), 0.5mM EDTA, 0.1 mg/ml BSA, 1mM TCEP, and 0.01% Tween-20.
On the % scale 0 is the no-effect control and ±100 the full control effect.

Activity change, negative = inhibition, inactive:
Nc1ncnc2c1nc(Cl)n2C1OC(CO)C(O)C1O (stereo not given) -7.54%, COc1cc(/C=C/C(=O)O)cc(OC)c1OC 0.0748%, CCC(CO)NCCNC(CC)CO (stereo not given) -11.5%, CC[C@H](C)[C@H](NC(=O)OCC1c2ccccc2-c2ccccc21)C(=O)O -8.14%, COc1cc(N)c(Cl)cc1C(=O)N[C@H]1CCN(CCCOc2ccc(F)cc2)C[C@H]1OC -7.17% [at 54.9 µM], CC(C)CC(NC(=O)OCC1c2ccccc2-c2ccccc21)C(=O)O (stereo not given) -5.37%, COc1cc(-c2coc3cc(OC)c(OC)c(OC)c3c2=O)cc(OC)c1OC -6.8%, NS(=O)(=O)c1cc2c(cc1Cl)N[C@@H](C(Cl)Cl)NS2(=O)=O 5.67% [at 54.9 µM], CC(=O)N(C[C@@H](C)C(=O)O)c1c(I)cc(I)c(N)c1I -5.39% [at 54.9 µM], NC(=O)c1cc[n+](CC2=C(C(=O)[O-])N3C(=O)[C@@H](NC(=O)Cc4cccs4)[C@@H]3SC2)cc1 -7.27% [at 54.9 µM], O=C(NC1CCCCC1)NC1CCCCC1 -2.56%, Nc1nc2ncc(=O)[nH]c2c(=O)[nH]1 -5.06%, c1ccc2c(c1)CCCc1cc(NCCN3CCOCC3)nnc1-2 5.48% [at 54.9 µM], C[C@H](CCC(=O)O)[C@H]1CC[C@@H]2[C@@H]3[C@@H](O)C[C@H]4C[C@@H](O)CC[C@@]4(C)[C@H]3CC[C@@]21C -7.01% [at 54.9 µM], COC(=O)N/N=C/C1=C[N+](=O)c2ccccc2[N+]1=O 1.35%, CC[C@H](C)[C@H](N)C1=N[C@H](C(=O)N[C@@H](CC(C)C)C(=O)N[C@@H](CCC(=O)O)C(=O)N[C@@H](C(=O)N[C@H]2CCCCNC(=O)[C@@H](CC(N)=O)NC(=O)[C@@H](CC(=O)O)NC(=O)[C@@H](Cc3cnc[nH]3)NC(=O)[C@@H](Cc3ccccc3)NC(=O)[C@@H]([C@@H](C)CC)NC(=O)[C@@H](CCCN)NC2=O)[C@@H](C)CC)CS1 ({Ileψ(thiazoline)Cys}-LE[d(aIle)]K[dOrn][d(aIle)][dF][dH][dD][dN]; lactam 4-C) -3.44% [at 54.9 µM], COc1cc(C2c3cc4c(cc3C(O[C@@H]3OC5COC(c6cccs6)OC5C(O)C3O)C3COC(=O)C23)OCO4)cc(OC)c1O (stereo not given in full) -5.57%, NCCC(=O)N[C@H](Cc1cnc[nH]1)C(=O)O -6.35%, O=c1oc2ccccc2cc1O -6.55%, C[C@@H]1O[C@H](O[C@@H]2[C@H](C)O[C@H](O[C@@H]3[C@H](C)O[C@H](O[C@H]4CC[C@]5(C)[C@@H](CC[C@@H]6[C@H]5C[C@@H](O)[C@]5(C)[C@@H](C7=CC(=O)OC7)CC[C@]65O)C4)C[C@@H]3O)C[C@@H]2O)C[C@H](O)[C@@H]1O 3.73% [at 54.9 µM], Cn1nnnc1SCC1=C(C(=O)O)N2C(=O)C(NC(=O)C(O)c3ccccc3)C2SC1 (stereo not given) -11.2%, CO[C@@H]1CC[C@@]2(C)[C@@H](CC[C@@]3(C)[C@H]2CC=C2[C@H]4CC(C)(C)[C@H](O)[C@@H](OC(C)=O)[C@]4(CO)[C@H](O)C[C@]23C)[C@@]1(C)CO (tested in a mixture with another compound) -2.66% [at 54.9 µM], C#C[C@@]1(O)CC[C@@H]2[C@@H]3CCC4=CC(=O)CC[C@@H]4[C@H]3CC[C@]21C 8.08% [at 54.9 µM], COc1c2ccccc2nc2occc12 -10.5%, C[C@]12CCC3c4ccc(O)cc4CCC3C1CC(O)C2O (stereo not given in full) -8.72%, CC1=C2C(O)C(=O)OC3CC4C(C)(C)C(=O)C=C[C@]4(C)C(CC1)[C@@]23C (stereo not given in full) -5.85%, COc1c2c(nc3ccccc13)O[C@H]([C@@](C)(O)CO)C2 -4.59% [at 54.9 µM], C[C@]12CC[C@@H]3C(=CCc4cc(O)ccc43)[C@@H]1CCC2=O -13.4% [at 54.9 µM], CCN(CC)CCOC(=O)[C@@H](c1ccccc1)C1CCCCC1 -11.3% [at 54.9 µM], COc1c(OC)c2occc2c2oc(=O)ccc12 -12.9%, COC(=O)C(C)c1ccc(C(=O)c2cccs2)cc1 (stereo not given) -7.54%, CC(=O)C1CCC2C3CC(C)C4=CC(=O)CC[C@@]4(C)C3C(O)C[C@@]12C (stereo not given in full) -12.5%, CC(=O)OCC(=O)[C@@]1(O)CCC2C3CCC4=CC(=O)CC[C@@]4(C)[C@]3(F)C(O)C[C@]21C (stereo not given in full) -9.21%, CC(C)c1c(O)c(-c2cc3c(c(C(C)C)c2O)CCC2C(C)(C)CCC[C@@]32C)cc2c1CCC1C(C)(C)CCC[C@@]21C (stereo not given in full) -1.24%, O[C@@](CCN1CCCC1)(c1ccccc1)C1CCCCC1 2.27% [at 54.9 µM], C/C=C(\C)C(=O)OC1[C@@H]2C=C3C4CC(=O)OC(c5ccoc5)[C@]4(C)CCC3[C@@](C)(C2=O)C(C(O)C(=O)OC)C1(C)C (stereo not given in full) -15.5%, COc1ccc2c(c1)O[C@@H]1c3ccc(OC)cc3OCC21 (stereo not given in full) -8.74%, Nc1nc(=S)c2ncn([C@H]3O[C@@H](CO)[C@@H](O)[C@@H]3O)c2[nH]1 6.74% [at 54.9 µM], O=C/C=C/c1ccc(O)cc1 -6.57%, CC(C)=CCc1c(O)cc(C)oc1=O -8.99%
